Screens from PubChem BioAssay.
JMJD2A Tudor inh = blocks the human JMJD2A Tudor domain. O75164. AlphaScreen JMJD2A-Tudor / H3K4me3 peptide binding. Potency, µM (series often up to 114 µM), usual class: inhibitors. 4.4% of 390,000 active. AID 504339; further: nearly all actives have a fitted effect of over 50% in size
Sfp inh = blocks B. subtilis Sfp PPTase activity. Biochemical Sfp PPTase activity, qHTS. Potency, µM, most hits filed as inhibitors. 3.5% of 310,000 active. AID 1490;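 further: the enzyme is Sfp with the accession as filed and its product quenches rhodamine fluorescence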
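Sfp 15 nM + cpd, 15 min RT; start w/ rhodamine-CoA 5 uM, BHQ-2-YbbR 12.5 uM (final); 50 mM Hepes pH 7.6, 10 mM MgCl2, 0.01% NP-40, 0.01% BSA; read 525/598 nm at 0 and 30 min.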
BAZ2B block = BAZ2B (human) inhibition; Q9UIF8; AlphaScreen BAZ2B-H3K14Ac peptide displacement; Potency, µM (series often up to 114 µM), hits mostly inhibitors; 4.4% of 360,000 active; AID 504333; further: nearly all actives have a fitted effect of over 60% in size
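In this displacement format the biotinylated H3(5-23) peptide acetylated at Lys14 serves as ligand at 50 nM, with BAZ2B at 50 nM in PBS pH 7.4 containing 0.01% Tween-20. Donor and acceptor beads are 10 ug/mL final.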
G9a inh = G9a (human) methyltransferase inhibition | Q96KQ7 | G9a H3K9 monomethylation, AlphaScreen, 2 h | Potency, µM (doses to about 102 µM), usual class: inhibitors | 8.8% of 350,000 active | AID 504332; further: nearly all actives have a fitted effect of over 75% in size
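Readings reflect AlphaScreen signal from monomethyl-H3K9 antibody detection. HMT at 20 nM; substrate b-H3K9 500 nM; cofactor SAM 20 uM; 2 h RT reaction; compounds tested as titrations in qHTS with 15 min preincubation.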
TDP1 block = TDP1 (human) enzyme inhibition; recombinant TDP1, AlphaScreen DNA substrate cleavage; Potency, µM (doses to about 130 µM), actives largely listed as inhibitors; 0.28% of 350,000 active; further: nearly all actives have a fitted effect of over 40% in size
Target sequence (Q9NUW8 whole entry, looked up): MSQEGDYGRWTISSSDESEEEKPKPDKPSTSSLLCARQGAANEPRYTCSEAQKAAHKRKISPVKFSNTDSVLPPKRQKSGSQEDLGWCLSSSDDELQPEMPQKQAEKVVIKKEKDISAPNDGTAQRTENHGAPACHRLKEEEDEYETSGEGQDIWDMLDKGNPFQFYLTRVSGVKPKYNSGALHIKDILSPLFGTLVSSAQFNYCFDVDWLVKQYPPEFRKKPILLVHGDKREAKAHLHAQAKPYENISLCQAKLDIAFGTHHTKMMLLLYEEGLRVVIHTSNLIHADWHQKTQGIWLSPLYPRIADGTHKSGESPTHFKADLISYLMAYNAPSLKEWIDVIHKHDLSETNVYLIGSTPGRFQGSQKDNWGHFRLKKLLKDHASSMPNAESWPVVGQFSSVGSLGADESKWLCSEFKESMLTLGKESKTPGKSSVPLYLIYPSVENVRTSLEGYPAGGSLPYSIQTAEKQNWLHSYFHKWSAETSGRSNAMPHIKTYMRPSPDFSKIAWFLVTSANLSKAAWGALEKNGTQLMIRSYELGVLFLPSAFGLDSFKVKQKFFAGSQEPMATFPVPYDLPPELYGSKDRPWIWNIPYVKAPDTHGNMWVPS
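AlphaScreen read-out: signal falls as enzyme removes the 3' tyrosine-FITC from a 5'-biotinylated DNA oligo (15 nM, 5 min, RT). Enzyme was E. coli-made recombinant Tdp1 at 1 nM, exposed to compound for 15 min beforehand; beads 10 ug/ml, 10 min.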
HP1b chromo inh = HP1-beta chromodomain-methylated histone interaction inhibition. Potency, µM (top dose mostly 114 µM), actives largely listed as inhibitors. P83916. 0.56% of 390,000 active. AlphaScreen HP1-beta / biotin-H3K9me3 peptide binding; further: nearly all actives have a fitted effect of over 70% in size
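HP1-beta protein (50 nM final) preincubated 30 min at room temperature with biotinylated H3(1-18)K9me3 peptide (50 nM) in PBS pH 7.4, 0.01% Tween-20, then compound added for 30 min. AlphaScreen streptavidin donor/nickel chelate acceptor beads (10 ug/mL final), 30 min dark, luminescence read.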
Sfp inh conf = confirmation of Bacillus subtilis Sfp PPTase inhibitors | 79% of 380 active | Sfp PPTase enzymatic assay, qHTS titration | Potency, µM (highest dose often 114 µM), most hits filed as inhibitors | shares compounds with Sfp inh
Sfp PPTase gel = Blocks Sfp PPTase activity, gel read-out; Potency, µM, hits mostly inhibitors; 20% of 210 active; AID 2707; purified Sfp, gel-based phosphopantetheinylation read-out; shares compounds with Sfp inh;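 active means potency below 100 µM; inconclusive means dose-dependent response but potency above 100 µM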;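 further: potency is an IC50 for inhibitors of Sfp transfer activity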
Numbers stand for hits; - = inactive; ? = inconclusive; . = no result given; ! = not active in a repeat; [ ] = remark or other dose. Only some compounds are listed: those with a hit (about 12% of all), similar ones and a draw of the others. Unless noted, the call rests on the fitted dose curve; in most records, active means well fitted curve in the direction sought with a large enough effect; inconclusive means small, poorly fitted or top-dose-only effect, or another doubt; inactive means no such curve, though single readings can be large; an effect the other way counts as inactive or inconclusive.

SMILES	JMJD2A Tudor inh	Sfp inh	BAZ2B block	G9a inh	TDP1 block	HP1b chromo inh	Sfp inh conf	Sfp PPTase gel
Cc1c(NC(=O)CSc2nnc(COc3ccccc3)n2-c2ccccc2)c(=O)n(-c2ccccc2)n1C	-	-	-	-	-	-	.	.
CC(C)(C)n1cnc2cc(NC(=O)c3ccccc3)ccc21	-	-	-	-	-	-	.	.
COc1ccccc1N1C(=O)C=C(Sc2nc(C)cc(C)n2)C1=O	7.94µM	3.16µM	?	0.447µM	-	8.91µM	1.67µM	6.17µM
COc1ccc(CCNC(=O)Cc2c(C)c3c(cc(C)c4c(C)coc43)oc2=O)cc1	-	.	-	-	-	-	.	.
Cc1cc2cc(C(c3nnnn3CC3CCCO3)N3CCCc4ccccc43)c(=O)[nH]c2cc1C (stereo not drawn)	?	1.41µM	-	?	-	-	18.7µM	.
Clc1ccccc1-c1nnc2sc(CCc3ccccc3)nn12	?	12.6µM	-	4.47µM	-	?	11.8µM	.
O=C(CSc1n[nH]c(-c2ccccc2O)n1)N1CCOCC1	-	3.55µM	?	-	-	-	-	-
O=C(N/N=C/c1ccc2c(c1)OCO2)c1cc(-c2ccco2)nc2ccccc12	-	.	-	-	-	-	.	.
CCOc1ccc(OCCC(=O)OCC(=O)Nc2cc(S(=O)(=O)N3CCOCC3)ccc2C)cc1	-	.	?	?	.	-	.	.
Cc1ccccc1-n1nc(-c2ccc(N)cc2)cc1N	?	14.1µM	-	?	-	-	-	-
Cc1ccc(S(=O)(=O)N2C(=O)C(C)SC2=Nc2ccccc2)cc1 (stereo not drawn)	-	-	-	-	-	-	.	.
C/C(=N\NC(=O)CNc1cccc(Cl)c1C)c1cccs1	-	-	-	.	-	-	.	.
CCOc1ccc(-n2nnnc2SCC(=O)Nc2ccc(NC(C)=O)cc2)cc1	-	-	-	-	-	-	.	.
CC(C)(C)NC(=O)C(c1cccnc1)N(C(=O)c1ccc(Cl)nc1)C1CCCC1 (stereo not drawn)	-	3.5µM	56µM	2.8µM	-	-	-	-
COC(=O)c1ccc(N2CCC(C)CC2)c(N)c1	?	32µM	-	8.9µM	-	?	19µM	.
COc1cccc(-n2c(COc3ccc(C)cc3)nnc2SCC(N)=O)c1	-	-	?	?	-	-	.	.
O=C(COC(=O)c1cncc(Br)c1)NCc1ccco1	-	12.6µM	31.6µM	-[0.0925 µM]	7.08µM	-	46.9µM	-
CCN1C(=O)/C(=C2/Sc3ccccc3N2CC)SC1=S	-	-	-	.	.	-	.	.
Cc1cc(NC(=O)C(C)SCC(=O)OCc2ccc([N+](=O)[O-])cc2)no1 (stereo not drawn)	-	.	-	-	-	-	.	.
O=C(CSc1nncn2c1cc1sccc12)Nc1ccc(Br)cc1F	-	.	-	-	-	-	.	.
CC1=C(C(=O)O)N2C(=O)[C@@H](NC(=O)[C@@H](N)c3ccc(O)cc3)[C@@H]2SC1	.	31.6µM	.	-[21.5 µM]	-	.	-	?
CCOC(=O)C1=C(COC(=O)/C=C/c2ccc(OC)cc2)NC(=O)NC1C (stereo not drawn)	-	.	-	-	-	-	.	.
CCCSC1=C(C#N)C(c2cc(OC)ccc2OC)CC(=O)N1 (stereo not drawn)	-	-	-	-	-	-	.	.
COc1ccc(CNC(=O)Cc2cccs2)cc1OC	-	-	-	-	.	-	.	.
CCOC(=O)c1cc(-c2ccccc2)sc1NC(=O)c1ccc(OC)cc1	?	14.1µM	-	?	-	?	8.35µM	.
SMILES	JMJD2A Tudor inh	Sfp inh	BAZ2B block	G9a inh	TDP1 block	HP1b chromo inh	Sfp inh conf	Sfp PPTase gel
CC(C)(C)c1ccc(OCCC(=O)NCCc2ccc(S(N)(=O)=O)cc2)cc1	-	20µM	-	?	-	-	-	.
Fc1ccccc1C1CC(c2ccco2)=Nc2ccccc2S1 (stereo not drawn)	?	3.5µM	?	-[12.7 µM]	.	-	33µM	-
Cc1ccc(-c2nc(N)sc2CC(=O)OCC(=O)N2C(C)CCCC2C)cc1 (stereo not drawn)	-	18µM	?	?	-	-	37µM	-
CNC[C@H](O)c1ccc(O)c(O)c1	-	25.1µM!	50.1µM	7.94µM!	44.7µM!	-	?	-
c1ccc(-c2nnc(CN3CCCc4ccccc43)o2)cc1	-[11.4 µM]	14.1µM	?	?	-	-	46.9µM	?
c1ccc(CCc2nn3c(Cn4nnc5ccccc54)nnc3s2)cc1	?	12.6µM	-	?	-	?	41.8µM	.
COc1ccc(/C(O)=C2/C(=O)C(=O)N(CCCN(C)C)C2c2cccc(Cl)c2)cc1OC (stereo not drawn)	-	-	-	?	-	-	.	.
CCc1c(C)sc(NC(=S)N2CC(C)OC(C)C2)c1C(=O)OC (stereo not drawn)	-	?	-	-	-	-	.	.
Cc1ccc(CCNC(=O)c2c[nH]c3ccc(S(=O)(=O)Nc4cccc(C(F)(F)F)c4)cc3c2=O)cc1	-	.	-	-	-	-	.	.
Nc1cccn2c(-c3ccc(Cl)cc3)cnc12	-[11.4 µM]	16µM	50µM	50µM	-	?	?	?
Cc1ccc(CNC(=O)c2ccc3c(=O)n(CC4CCCO4)c(=S)[nH]c3c2)cc1 (stereo not drawn)	-	-	-	-	-	-	.	.
CCN(c1ccccc1)c1nnc(NC(=O)Nc2ccc(Br)cc2)s1	-	.	-	-	-	-	.	.
Oc1ccc(NCc2cccc(OCc3ccc(F)cc3)c2)cc1	39.8µM	15.8µM	-	.	-	?	52.7µM	?
c1ccc(CCc2nn3c(Cn4cnc5ccccc54)nnc3s2)cc1	?	10µM	-	3.98µM	-	-	13.2µM	.
Cc1cc(C(=O)NN=C2CCCCC2)c2ccccc2n1	-	-	-	-	-	-	.	.
c1cncc(Nc2nc(-c3cccs3)cs2)c1	20µM	5µM	?	?	-	?	30µM	?
Cc1ccc(/C=C/C(=O)NCCc2ccccc2)o1	28.2µM	7.94µM	?	8.91µM	-	?	18.7µM	.
c1ccc(-c2ccc(-c3nc(-c4ccccn4)no3)cc2)cc1	-	39.8µM	-	-[12.7 µM]	-	-	52.7µM	-
COc1ccc(CCNC(=O)CCCN2C(=O)c3ccccc3C2=O)cc1	-	-	-	-[12.7 µM]	-	-	.	.
CC(=O)c1ccc(N2C(=O)N(Cc3ccccc3C#N)c3ccccc3S2(=O)=O)cc1	-	.	-	-	-	-	.	.
CCOC(=O)c1c(-c2cccs2)csc1NC(=O)CN(CC)CC	-	-	-	-[12.7 µM]	-	-	.	.
Nc1nc2c(s1)CCc1c-2cnn1-c1ccccc1	25.1µM	2.51µM	44.7µM	?	-	11.2µM	7.44µM	.
